Test systems include SK-MEL-2 melanoma; EKVX NSCLC; SN12C renal; UO-31 renal; TK-10 renal; ACHN renal; CAKI-1 renal; A498 renal; CCRF-CEM leukemia; MOLT-4 leukemia; SR leukemia; RPMI-8226 leukemia; OVCAR-8 ovarian; OVCAR-5 ovarian; SK-OV-3 ovarian; IGROV1 ovarian; OVCAR-3 ovarian; HS 578T breast; NCI/ADR-RES ovarian; OVCAR-4 ovarian.
Common to all, as to test: NCI-60 one-dose screen, 48 h (100 = growth as untreated, 0 = no growth, -100 = all killed)
Settings in all cases: 10 µM unless noted

SMILES strings stand for the structures. Values joined by “and” are separate entries in the source; they are usually repeats but may differ in a detail not shown here. Identical values can stand only once. Compounds without any hit were thinned out: in the full panel of roughly 83,000, 20% have a hit.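 Cell lines were cultured in 96-well plates, exposed to a single compound concentration, and assessed for percent growth 48 hours later.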 Values without a mark were called inactive. Active and inactive are the calls of the source. The calls were made as follows: active = growth percent below 10; inactive = the rest.

`Fc1ccc(N2CC(Cn3c(C(F)(F)F)cc4c(Cl)ncnc43)C2)c(F)c1`: the growth is -78.1% (active) in the assay with SK-MEL-2 melanoma; 72.4% in the assay with EKVX NSCLC; -29.1% (active) in the assay on SN12C renal; -92% (active) in the assay with UO-31 renal; 104% with TK-10 renal; 41.8% in the assay with ACHN renal. The growth with CAKI-1 renal was 71.7%; in the assay on A498 renal, 130%; in the assay with CCRF-CEM leukemia, -38.5% (active); in the assay on MOLT-4 leukemia it was -61.3% (active); with SR leukemia, -60.9% (active); with RPMI-8226 leukemia, 24.2%. For the same compound, the growth in the assay on OVCAR-8 ovarian was -87.6% (active); with OVCAR-5 ovarian, 107%; in the assay on SK-OV-3 ovarian, 100%; with IGROV1 ovarian, -95.7% (active); in the assay with OVCAR-3 ovarian it was -66.2% (active); with HS 578T breast it was 55.1%. Besides, in the assay with NCI/ADR-RES ovarian, the growth was 11.4%.

Consider `NC(=Nc1ccc(OCCCCCCCCn2cnnn2)cc1)c1ccccc1`, for which the growth in the assay on SK-MEL-2 melanoma was 21%; in the assay on EKVX NSCLC, 40%; in the assay with SN12C renal it was 27%; in the assay with UO-31 renal it was 41.6%; in the assay on TK-10 renal it was 64.8%; with ACHN renal, 32.3%. For the same compound, the growth is 35.2% in the assay with CAKI-1 renal; 114% in the assay with A498 renal; 19.6% in the assay on CCRF-CEM leukemia; 20.9% with MOLT-4 leukemia; 14.6% in the assay on SR leukemia; 29.5% in the assay on RPMI-8226 leukemia. The growth in the assay on OVCAR-5 ovarian was 23.1%; in the assay on OVCAR-4 ovarian, 56%; in the assay with SK-OV-3 ovarian, 35.3%; in the assay on IGROV1 ovarian it was 24.4%; in the assay with HS 578T breast it was 22%.

In the case of `CS(=O)(=O)Nc1cc(-c2ccc3ncnc(Nc4ccc(OCc5cccnc5)c(Cl)c4)c3c2)cnc1Cl`, the growth in the assay on SK-MEL-2 melanoma is -76.7% (active); in the assay with EKVX NSCLC it was -24.4% (active); with SN12C renal, 8.19% (active); with UO-31 renal, 23.2%; in the assay on TK-10 renal, -27% (active); with ACHN renal it was 32%. Further, the growth was 1.71% (active) in the assay on CAKI-1 renal; -25.6% (active) with A498 renal; 11% in the assay on CCRF-CEM leukemia; -50.6% (active) in the assay with MOLT-4 leukemia; -60.1% (active) in the assay on SR leukemia; -2.42% (active) in the assay on RPMI-8226 leukemia. For the same compound, the growth was 12.1% in the assay on OVCAR-5 ovarian; 28.9% in the assay on OVCAR-4 ovarian; -14.9% (active) with SK-OV-3 ovarian; -56.8% (active) in the assay on IGROV1 ovarian; -40.7% (active) with OVCAR-3 ovarian; -25.3% (active) in the assay on HS 578T breast. In addition, the growth with NCI/ADR-RES ovarian was 70.5%.

With `CCc1ccccc1-c1nc(CN[C@@H]2C[C@@H]3C[C@H]([C@H]2C)C3(C)C)c(C)o1`, the growth was -83.6% (active) with SK-MEL-2 melanoma; -81.8% (active) in the assay on EKVX NSCLC; -79.3% (active) with SN12C renal; -87.8% (active) with UO-31 renal; -88.9% (active) in the assay on TK-10 renal; -97.9% (active) in the assay on ACHN renal. Further, the growth in the assay with CAKI-1 renal was -95% (active); in the assay on A498 renal it was -90.9% (active); in the assay on CCRF-CEM leukemia, 3.82% (active); with MOLT-4 leukemia, -28.2% (active); with SR leukemia, -15.6% (active); in the assay with RPMI-8226 leukemia, -13.9% (active). Moreover, the growth in the assay with OVCAR-5 ovarian was -87.4% (active); with OVCAR-4 ovarian, -42.9% (active); with SK-OV-3 ovarian, -79.8% (active); with IGROV1 ovarian, -85% (active); with OVCAR-3 ovarian it was -61.6% (active); with HS 578T breast it was -43.4% (active). In addition, the growth in the assay on NCI/ADR-RES ovarian was -78.4% (active).

Consider `COc1ccccc1NC(=O)c1ccc(NC(=O)CCl)s1`, for which the growth in the assay with SK-MEL-2 melanoma is 37.1%; with EKVX NSCLC it was 59.7%; in the assay on SN12C renal, -52.8% (active); in the assay on UO-31 renal it was -20.5% (active); in the assay with TK-10 renal, -6.19% (active); with ACHN renal, 10.2%. Also, the growth in the assay on CAKI-1 renal was -13.1% (active); in the assay with A498 renal it was 73.1%; with CCRF-CEM leukemia it was -18.9% (active); in the assay on MOLT-4 leukemia, -19.5% (active); in the assay with SR leukemia, 2.06% (active); in the assay with RPMI-8226 leukemia, -37.4% (active). Further, the growth in the assay with OVCAR-8 ovarian is -61% (active); in the assay with OVCAR-5 ovarian it was 2.87% (active); in the assay on SK-OV-3 ovarian, -4.26% (active); with IGROV1 ovarian, -63.9% (active); in the assay on OVCAR-3 ovarian, 1.97% (active); in the assay with HS 578T breast it was 18.3%. The growth in the assay on NCI/ADR-RES ovarian was 2.28% (active).

For `COC(=O)c1cc(C(=O)C(C)(C)C)n2c3ccccc3c3ccccc3c12`, the growth with SK-MEL-2 melanoma was 93.3%; in the assay with EKVX NSCLC, 101%; with SN12C renal, 95.5%; in the assay with UO-31 renal, 84.7%; in the assay on TK-10 renal, 121%; in the assay on ACHN renal it was 89.7%. Besides, the growth with CAKI-1 renal is 60.7%; in the assay on A498 renal, 156%; with CCRF-CEM leukemia, 75.8%; in the assay on MOLT-4 leukemia, 67.1%; in the assay on SR leukemia, 69.7%; in the assay with RPMI-8226 leukemia, 70.2%. Also, the growth was 98.6% in the assay on OVCAR-8 ovarian; 98.6% in the assay on OVCAR-5 ovarian; 109% with SK-OV-3 ovarian; 86.2% in the assay with IGROV1 ovarian; 110% in the assay on OVCAR-3 ovarian; 99.3% with HS 578T breast. Also, the growth in the assay on NCI/ADR-RES ovarian is 89.3%.

`NS(=O)(=O)c1ccc(N2N=C(c3ccc(NC(=O)Nc4ccccc4)cc3)CC2c2ccc(Br)cc2)cc1` (stereo not given): the growth was -75.8% (active) with SK-MEL-2 melanoma; -95.8% (active) in the assay on EKVX NSCLC; -97.7% (active) in the assay on SN12C renal; -97.2% (active) in the assay with UO-31 renal; -61.3% (active) in the assay on TK-10 renal; -100% (active) in the assay on ACHN renal. Besides, the growth is -85.4% (active) in the assay with CAKI-1 renal; -79.4% (active) with A498 renal; 0.369% (active) in the assay with CCRF-CEM leukemia; 9.26% (active) in the assay with MOLT-4 leukemia; 13% in the assay with SR leukemia; 4.09% (active) in the assay with RPMI-8226 leukemia. The growth was -32.7% (active) in the assay with OVCAR-8 ovarian; -98.2% (active) in the assay with OVCAR-5 ovarian; -61.7% (active) in the assay with SK-OV-3 ovarian; -86.7% (active) in the assay with IGROV1 ovarian; -29.7% (active) with OVCAR-3 ovarian; -24.5% (active) in the assay on HS 578T breast. Also, the growth in the assay on NCI/ADR-RES ovarian is -83.4% (active).

With `NC1(c2ccc(-c3ccc4ncnc(NCc5ccccc5)c4c3)cn2)COC1`, the growth in the assay with SK-MEL-2 melanoma was 112% and 113%; with EKVX NSCLC, 111% and 100%; in the assay with SN12C renal, 105% and 101%; in the assay with UO-31 renal, 99.8% and 85.4%; in the assay on TK-10 renal, 108%; with ACHN renal it was 102% and 109%. Moreover, the growth is 94.8% and 103% with CAKI-1 renal; 118% and 134% with A498 renal; 106% and 102% in the assay with CCRF-CEM leukemia; 112% and 101% with MOLT-4 leukemia; 101% and 92.4% in the assay with SR leukemia; 117% and 110% with RPMI-8226 leukemia. Moreover, the growth in the assay on OVCAR-8 ovarian was 113% and 117%; with OVCAR-5 ovarian, 102% and 103%; in the assay with SK-OV-3 ovarian it was 143% and 109%; with IGROV1 ovarian, 116% and 108%; with OVCAR-3 ovarian it was 106% and 74.8%; with HS 578T breast, 105%. Moreover, the growth in the assay on NCI/ADR-RES ovarian was 104% and 107%.

(Values after PubChem BioAssay (NCI).)
